Bioassay records: PubChem BioAssay, The Scripps Research Institute Molecular Screening Center
TTR transcr act: TTR transcription activators in neuroblastoma reporter cells, primary screen, cell-based, luminescence, SH-SY5Y, TTR promoter Gaussia luciferase | 100% = recombinant luciferase protein wells | activation, % at 16.7 µM | 92,000 compounds, 1.3% hits | AID 1117267, 2014;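 active = activation above the mean of all tested compounds plus 3 SD, cut at about 9.5% in these data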;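 note: cells exposed to compounds for one day before reading; 0% = median of all test compound wells on the plate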
HuH7 TTR inh: TTR promoter reporter inhibitors in hepatoma cells, counter-screen for TTR transcription activator project, cell-based, luminescence, HuH7 hepatoma. shares compounds with TTR transcr act. inhibition, % at 16.7 µM. HuH7 TTR promoter-Gaussia luciferase reporter. 1,100 compounds, 4% hits;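 active = average inhibition above the solvent-only control wells' mean plus 3 SD, cut at about 15% in these data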;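 note: 0% = cells with DMSO only and 100% = cells with inhibitor control FD; inhibitors lower well luminescence so higher value means more inhibition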
TTR act confirm: TTR transcription activators, retest, confirmation, cell-based, luminescence, SH-SY5Y, triplicate. AID 1117280, 2014. shares compounds with TTR transcr act. activation, % at 16.7 µM. SHSY5Y TTR promoter Gaussia luciferase; 100% = purified Lucia enzyme wells, no cells. 1,100 tested, under 10 active;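 active = mean activation above a set limit taken from the earlier primary screen, cut at about 11% in these data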;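 note: 0% = DMSO-treated cells and 100% = recombinant Lucia luciferase without cells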
Starred values were filed as active, the others as inactive. This excerpt belongs to a sample that is enriched for hits.

SMILES	TTR transcr act	others
O=C(COC(=O)c1cc(=O)[nH]c2ccccc12)NC1CCCCC1	12*	HuH7 TTR inh=-11;TTR act confirm=0
O=C(O)CCc1nn2cc(-c3ccccc3)nc2[nH]c1=O	-1
c1ccc(-n2ncc3c(NCCN4CCCCC4)ncnc32)cc1	0
CC(C)=CCN1CCN(Cc2ccoc2)CC1CCO (centres undefined)	-2
Cc1cccc(/C(N)=N/OC(=O)Cc2cccc3ccccc23)c1	2
COC(=O)[C@]12C[C@H](CC(=O)NCc3ccc(C)o3)C(=O)N(Cc3ccccc3)C1=C[C@H](COCc1ccccc1)O[C@@H]2C	-1
O=C(C[C@H]1CC[C@@H]2[C@H](COC[C@H](O)CN2C(=O)c2cnccn2)O1)NCc1ccc(Cl)cc1	-1
COc1ccc(OC)c(NC(=O)COc2cc(O)c3c(c2)OC(C)(C)CC3=O)c1	-2
O=C(NCCc1cccc(C(F)(F)F)c1)C1CCC(=O)N(C2CC2)C1 (centres undefined)	1
COc1cc(C(=O)N(C)CCOc2ccc(C)cc2)ccc1OC1CCN(C(C)=O)CC1	1
COC(=O)[C@]12C[C@H](CC(=O)NCc3ccccc3)C(=O)N(Cc3ccc(Cl)cc3Cl)C1=C[C@H](C1CCCC1)O[C@@H]2C	0
COc1ccc(-c2cc(=O)oc3cc(OCC(C)=O)ccc23)cc1	0
C=CCN1C(=O)[C@@H](CC(=O)N2CCCC2)[C@]2(C(=O)OC)CCCCC=C12	2
COc1ccc(O)c(/C=N/NC(=O)CSc2nnc(C)n2-c2ccccc2)c1	11*	HuH7 TTR inh=-17;TTR act confirm=1
CC1(c2nc3ccccc3[nH]2)CCCC2=Nc3ccccc3CN21 (centres undefined)	-2
COc1ccc(-c2cc3ccccc3oc2=O)cc1NC(=O)c1cccnc1	-2
C[C@H]1[C@@H](NC(=O)C2CCC2)CC[C@@]23CCCN2C(=O)CCC[C@@H]13	2
CCC[C@H]1[C@@H](NC(=O)c2ccc(C)cc2)CC[C@@]23CCCN2C(=O)CCC[C@@H]13	1
O=C(OCc1ccc([N+](=O)[O-])cc1Cl)c1cnccn1	0
CC(C)(C)c1ccc(-c2noc(CCC(=O)NC3CC3)n2)cc1	6
O=C(Nc1cccnc1)c1ccc(NS(=O)(=O)c2cc([N+](=O)[O-])ccc2Cl)cc1	-1
Cc1cc(C)c(NC(=O)CSc2cccc[n+]2[O-])c(C)c1	1
O=C(NCCNc1nccc(C(F)(F)F)n1)c1cccc(C(F)(F)F)c1	-2
COc1ccc(CNc2ncnc3cc(Cl)ccc23)cc1	-2
CCN1CCCC1Cn1cnc2c([nH]c3ccc(OC)cc32)c1=O (centres undefined)	-2
SMILES	TTR transcr act	others
CC(C)CC1NC(=O)c2cc3ccccc3cc2-n2c1nc1ccc(Cl)cc1c2=O (centres undefined)	0
O=C(c1ccc(NC(=O)C2(c3ccccc3)CCOCC2)cc1)N1CCOCC1	24*
Cc1cc(-c2ccccc2)nc(-c2ccccc2)c1C	19*	HuH7 TTR inh=-20;TTR act confirm=0
CCCc1c(O)nc(SC2CC(=O)N(c3ccc(C)c(Cl)c3)C2=O)[nH]c1=O (centres undefined)	12*	HuH7 TTR inh=-6;TTR act confirm=0
CCCCC[C@@H](/C=C/C1C(=O)C=C[C@H]1C/C=C\CCCC(=O)O)OC(C)=O (some centres undefined)	3
O=C(NC1CCCC1)C1c2ccccc2C(=O)N1CCCN1CCOCC1 (centres undefined)	1
CC(C)(C)OC(=O)NCCc1nnc(SCc2ccccc2)o1	-2
Cc1ccccc1CN1C(=O)C(O)(CC(=O)c2ccncc2)c2ccccc21 (centres undefined)	-3
CN(C)CCCNC(=O)c1ccc(Oc2ccccc2)cc1	1
C=CC[C@@H](CC(=O)NCCO)C(=O)N[C@@H](COC(=O)[C@@H](CC=C)CC(=O)OC(C)(C)C)Cc1ccccc1	6
CCOc1ccc(NC(=O)Nc2ccc(Br)cn2)cc1	2
CCC(CO)Oc1cc(NCc2ccc(F)cc2)c2ncn(C(C)C)c2c1 (centres undefined)	-4
COP(=O)(O)C(C)NC(=O)OCc1ccccc1 (centres undefined)	8
NC(=O)[C@@H]1CCCN1C(=O)c1cc(COc2ccc3c(c2)CCCC3)on1	10*	HuH7 TTR inh=-8;TTR act confirm=-1
COc1cc(C(=O)Nc2ccc(Br)cc2C(=O)c2cc(OC)c(OC)c(OC)c2)cc(OC)c1OC	2
Cc1cc(C)c(OCCNCc2ccccc2)c(C)c1	13*	HuH7 TTR inh=-11;TTR act confirm=1
CCC(CO)Oc1cc(NCc2ccncc2)c2ncn(C(C)C)c2c1 (centres undefined)	4
CC(=O)Nc1ccc(C(=O)NCC(=O)OCc2ccccc2F)cc1	2
CCOCCn1c(CN2CCc3ccccc3C2)nc2c1c(=O)n(C)c(=O)n2C	13*	HuH7 TTR inh=2;TTR act confirm=0
CN(C)CC#Cc1cncc(C(=O)NNC(=O)Nc2ccc(Cl)cc2)c1	10*	HuH7 TTR inh=-14;TTR act confirm=2
Cn1c2ccc(F)cc2c2ncn(Cc3ccco3)c(=O)c21	0
CC1CN(C(=O)c2ccccc2OCc2ccc(Cl)cc2Cl)CC(C)O1 (centres undefined)	-3
CC(Sc1nncs1)C(=O)NC1CCCCC1C (centres undefined)	3
CCCC/C=C1/[C@@H](CC)N(Cc2ccc(OC)cc2OC)C2=N[C@@H](c3ccccc3)CC(=O)N21	2
CCn1cc(Br)c(C(=O)NN)n1	16*	HuH7 TTR inh=-3;TTR act confirm=0
SMILES	TTR transcr act	others
CCCCCCCCN1C(=O)[C@H](CC(=O)NCCc2ccccc2OC)C[C@@]2(C(=O)OCC)CCCC=C12	-2
COC(=O)c1cnn(-c2ccc(Cl)cc2)c1/C=N/NC(=S)Nc1ccccc1	-2
O=C(NC(=S)N1CCN(c2ccc(F)cc2)CC1)c1ccccc1	-1
c1ccc(-c2cccc(CNc3nc(-c4ccccn4)nnc3-c3ccccc3)c2)cc1	-3
CCN(CC)c1ccc(N=Cc2ccccc2[N+](=O)[O-])cc1	-3
CCOC(=O)c1cnn(-c2ccccc2)c1NC(=O)c1ccccc1	-1
COCc1nc2sc3c(c2c(=O)[nH]1)CCCC3	2
CCOC(=O)N1CCN(C(=O)C[C@H]2C[C@@]3(C(=O)OC)C(=C[C@H](C(C)C)O[C@@H]3C3CC3)N(CCc3ccc(OC)c(OC)c3)C2=O)CC1	-2
O=C1CCCC/C1=C/Nc1cccc(C(F)(F)F)c1	0
O=C(O)c1cc(NC(=O)c2cccc(F)c2)cc(NC(=O)c2cccc(F)c2)c1	0
Cc1ccc(C)n1-c1ccc(C(=O)NCC2CCCO2)cc1 (centres undefined)	2
Cc1ccc(/C=N\NC(=O)c2cncc(Br)c2)o1	2
Cc1cc(C)c(C)c(OCC(=O)O/N=C(\N)c2ccncc2)c1	0
Cc1ccc(CN[C@@H]2CC[C@@]34CCCN3C(=O)CCC[C@H]4C2)o1	0
Cc1cccc(OCCC(=O)Nc2nnc(C)s2)c1	17*	HuH7 TTR inh=-16;TTR act confirm=1
